Results as given in the supplement of paper PMC12350171.
Structures can show the parent of a compound that is named as a salt. Values without a mark were called inactive.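 Rule for the calls: active = AUC significantly below DMSO controls by Student t-fit with adjusted P under 0.01; inactive = not significantly reduced.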

These compounds were tested on Haemophilus parainfluenzae (assay: growth AUC normalised to DMSO control (fraction of control); higher = less growth inhibition, active = hit call of the paper). Conditions: 20 µM.
Procedure, shortened: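 After two anaerobic passages, pathogens were added at a starting OD578 of 0.01 to pre-reduced mGAM plates holding compound at 20 μM with 1% DMSO; hemin and NAD were supplemented for Haemophilus parainfluenzae. Sealed with breathable membranes, plates were read at OD578 hourly for 24 h, in three biological replicates. The trapezoidal rule, applied up to the exponential-to-stationary transition, gave the growth-curve AUC, which was normalised to DMSO controls on the same plate.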

Question: How did the “growth AUC normalised to DMSO control” value turn out when `Cc1c(N)c(=O)n(-c2ccccc2)n1C` [Ampyrone] was run?
Answer: 1

Question: `COCCCC/C(=N\OCCN)c1ccc(C(F)(F)F)cc1` [Fluvoxamine maleate] was tested. Which “growth AUC normalised to DMSO control” value did it give?
Answer: 0.981

Question: For `CCC(=O)O[C@]1(C(=O)CCl)[C@@H](C)C[C@H]2[C@@H]3CCC4=CC(=O)C=C[C@]4(C)[C@@]3(F)[C@@H](O)C[C@@]21C` [Clobetasol propionate], which “growth AUC normalised to DMSO control” value is on record?
Answer: 1.47

Question: How did the “growth AUC normalised to DMSO control” value turn out when `O=C1NCCN1c1ncc([N+](=O)[O-])s1` [Niridazole] was run?
Answer: 0.392 (active)

Question: With `CN1CCc2cccc3c2[C@H]1Cc1ccc(O)c(O)c1-3` [R(-) Apomorphine hydrochloride hemihydrate] as the compound, how does the “growth AUC normalised to DMSO control” value read?
Answer: 1.05

Question: Which “growth AUC normalised to DMSO control” value does the source give for `COc1cc(Cc2cnc(N)nc2N)cc(OC)c1OC` [Trimethoprim] here?
Answer: 0.0255 (active)

Question: With `O=C(O)Cc1sc(-c2ccccc2)nc1-c1ccc(Cl)cc1` [Fentiazac] as the compound, how does the “growth AUC normalised to DMSO control” value read?
Answer: 1.03

Question: With `CN1CCN(c2c(F)cc3c(=O)c(C(=O)O)cn4c3c2SCC4)CC1` [Rufloxacin] as the compound, how does the “growth AUC normalised to DMSO control” value read?
Answer: 0.0692 (active)

Question: With `COc1cc([S+](C)[O-])ccc1-c1nc2cccnc2[nH]1` (configuration not stated) [Sulmazole] as the compound, how does the “growth AUC normalised to DMSO control” value read?
Answer: 1

Question: `CCCC(=O)Nc1ccc(OCC(O)CNC(C)C)c(C(C)=O)c1` (configuration not stated) [Acebutolol hydrochloride] was tested. Which “growth AUC normalised to DMSO control” value did it give?
Answer: 1.03

Question: For `COc1ccc2c(c1)N(C[C@H](C)CN(C)C)c1ccccc1S2` [Methotrimeprazine maleate salt], which “growth AUC normalised to DMSO control” value is on record?
Answer: 1.04

Question: With `CCOC(=O)NNc1nncc2ccccc12` [Todralazine hydrochloride] as the compound, how does the “growth AUC normalised to DMSO control” value read?
Answer: 1.01
